# Source: PubChem BioAssay AID1159580 (chemical genetic matrix, 2015)
# Among all 5,500 compounds or so, about 2,000 (36%) were called active. Not shown: some 18% with an inconclusive outcome. The list shows a part of the results. Values without a mark were called inactive. Rule as the data show it: active = normalized growth mostly below about 0.91 (no sharp cut-off); inconclusive = no clear call, values can overlap the other calls; inactive = mostly above about 0.92.
# Assay: chemical genetic growth profiling, strain panel (AID 1159580);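 also: tested at 20 µM; growth read once vehicle control cultures reached saturation at 30 °C; 1 = growth at the plate median or of vehicle wells; lower values mean less growth of the strain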
# Conditions: growth OD
smiles,measurement,setting,value
CCC(=O)O[C@H]1CCC2C3CCC4=CC(=O)CC[C@]4(C)C3CC[C@@]21C (some centres not stated),normalized growth,"S. cerevisiae deletion strains, locus YJR066W, strain TOR1, stronger effect = lower value",0.884
same,normalized growth,"S. cerevisiae deletion strains, locus YKL009W, strain mrt4, stronger effect = lower value",0.974
same,normalized growth,"S. cerevisiae deletion strains, locus YKL068W, stronger effect = lower value",0.972
same,normalized growth,"S. cerevisiae deletion strains, locus YKL085W, strain MDH1 (second series), stronger effect = lower value",0.901 (active)
same,normalized growth,"S. cerevisiae deletion strains, locus YKL085W, strain MDH1, stronger effect = lower value",0.901 (active)
same,normalized growth,"S. cerevisiae deletion strains, locus YKL160W, strain elf1, stronger effect = lower value",0.882 (active)
same,normalized growth,"S. cerevisiae deletion strains, locus YKR001C, strain vps1, stronger effect = lower value",0.861 (active)
same,normalized growth,"S. cerevisiae deletion strains, locus YKR026C, strain gcn3, stronger effect = lower value",0.96
same,normalized growth,"S. cerevisiae deletion strains, locus YKR091W, strain srl3, stronger effect = lower value",0.948
same,normalized growth,"S. cerevisiae deletion strains, locus YLL001W, strain dnm1, stronger effect = lower value",0.989
same,normalized growth,"S. cerevisiae deletion strains, locus YLL026W, stronger effect = lower value",0.971
same,normalized growth,"S. cerevisiae deletion strains, locus YLL041C, strain sdh2, stronger effect = lower value",0.957
same,normalized growth,"S. cerevisiae deletion strains, locus YLR027C, strain aat2, stronger effect = lower value",0.93
same,normalized growth,"S. cerevisiae deletion strains, locus YLR039C, strain RIC1, stronger effect = lower value",0.653 (active)
same,normalized growth,"S. cerevisiae deletion strains, locus YLR058C, strain SHM2, stronger effect = lower value",0.956
same,normalized growth,"S. cerevisiae deletion strains, locus YLR102C, strain apc9, stronger effect = lower value",0.99
same,normalized growth,"S. cerevisiae deletion strains, locus YLR113W, strain HOG1, stronger effect = lower value",0.941
same,normalized growth,"S. cerevisiae deletion strains, locus YLR221C, strain rsa3, stronger effect = lower value",0.925
same,normalized growth,"S. cerevisiae deletion strains, locus YLR258W, strain gsy2, stronger effect = lower value",0.899 (active)
same,normalized growth,"S. cerevisiae deletion strains, locus YLR262C, strain YPT6 (second series), stronger effect = lower value",0.671 (active)
same,normalized growth,"S. cerevisiae deletion strains, locus YLR262C, strain YPT6, stronger effect = lower value",0.633
same,normalized growth,"S. cerevisiae deletion strains, locus YLR268W, strain sec22, stronger effect = lower value",0.934
same,normalized growth,"S. cerevisiae deletion strains, locus YLR320W, strain mms22, stronger effect = lower value",0.83 (active)
same,normalized growth,"S. cerevisiae deletion strains, locus YLR330W, strain CHS5, stronger effect = lower value",0.821 (active)
same,normalized growth,"S. cerevisiae deletion strains, locus YLR342W, strain FKS1 (second series), stronger effect = lower value",0.745 (active)
same,normalized growth,"S. cerevisiae deletion strains, locus YLR342W, strain FKS1, stronger effect = lower value",0.779 (active)
same,normalized growth,"S. cerevisiae deletion strains, locus YLR357W, strain rsc2, stronger effect = lower value",0.944
same,normalized growth,"S. cerevisiae deletion strains, locus YLR370C, strain arc18, stronger effect = lower value",0.955
same,normalized growth,"S. cerevisiae deletion strains, locus YLR371W, strain rom2, stronger effect = lower value",0.783 (active)
same,normalized growth,"S. cerevisiae deletion strains, locus YLR384C, strain iki3, stronger effect = lower value",0.969
same,normalized growth,"S. cerevisiae deletion strains, locus YLR418C, strain cdc73, stronger effect = lower value",0.672 (active)
same,normalized growth,"S. cerevisiae deletion strains, locus YML016C, strain PPZ1, stronger effect = lower value",0.982
same,normalized growth,"S. cerevisiae deletion strains, locus YML032C, strain rad52, stronger effect = lower value",0.889 (active)
same,normalized growth,"S. cerevisiae deletion strains, locus YML120C, strain ndi1, stronger effect = lower value",0.952
same,normalized growth,"S. cerevisiae deletion strains, locus YML124C, strain tub3, stronger effect = lower value",0.972
same,normalized growth,"S. cerevisiae deletion strains, locus YMR058W, strain fet3, stronger effect = lower value",0.916
same,normalized growth,"S. cerevisiae deletion strains, locus YMR078C, strain ctf18, stronger effect = lower value",0.978
same,normalized growth,"S. cerevisiae deletion strains, locus YMR125W, strain sto1, stronger effect = lower value",0.913
same,normalized growth,"S. cerevisiae deletion strains, locus YMR129W, stronger effect = lower value",0.942
same,normalized growth,"S. cerevisiae deletion strains, locus YMR205C, strain PFK2, stronger effect = lower value",0.785 (active)
same,normalized growth,"S. cerevisiae deletion strains, locus YMR223W, strain ubp8, stronger effect = lower value",0.888 (active)
same,normalized growth,"S. cerevisiae deletion strains, locus YMR231W, strain pep5, stronger effect = lower value",0.957
same,normalized growth,"S. cerevisiae deletion strains, locus YMR263W, strain SAP30, stronger effect = lower value",0.963
same,normalized growth,"S. cerevisiae deletion strains, locus YMR307W, strain GAS1, stronger effect = lower value",0.917
same,normalized growth,"S. cerevisiae deletion strains, locus YNL067W, strain RPL9B, stronger effect = lower value",0.985
same,normalized growth,"S. cerevisiae deletion strains, locus YNL071W, strain lat1, stronger effect = lower value",0.719 (active)
same,normalized growth,"S. cerevisiae deletion strains, locus YNL183C, strain NPR1, stronger effect = lower value",0.89
same,normalized growth,"S. cerevisiae deletion strains, locus YNL233W, strain BNI4, stronger effect = lower value",0.803 (active)
same,normalized growth,"S. cerevisiae deletion strains, locus YNL248C, strain rpa49, stronger effect = lower value",0.86 (active)
same,normalized growth,"S. cerevisiae deletion strains, locus YNL250W, strain rad50, stronger effect = lower value",1
same,normalized growth,"S. cerevisiae deletion strains, locus YNL271C, strain bni1, stronger effect = lower value",0.963
same,normalized growth,"S. cerevisiae deletion strains, locus YNL298W, strain CLA4, stronger effect = lower value",0.949
same,normalized growth,"S. cerevisiae deletion strains, locus YNL307C, strain MCK1, stronger effect = lower value",0.679 (active)
same,normalized growth,"S. cerevisiae deletion strains, locus YNL322C, strain KRE1 (second series), stronger effect = lower value",0.952
same,normalized growth,"S. cerevisiae deletion strains, locus YNL322C, strain KRE1, stronger effect = lower value",0.958
same,normalized growth,"S. cerevisiae deletion strains, locus YNR049C, strain mso1, stronger effect = lower value",0.932
same,normalized growth,"S. cerevisiae deletion strains, locus YNR052C, strain pop2, stronger effect = lower value",0.924
same,normalized growth,"S. cerevisiae deletion strains, locus YOL006C, strain TOP1, stronger effect = lower value",0.74
same,normalized growth,"S. cerevisiae deletion strains, locus YOL012C, strain htz1",0.608
same,normalized growth,"S. cerevisiae deletion strains, locus YOL147C, strain pex11, stronger effect = lower value",0.967
same,normalized growth,"S. cerevisiae deletion strains, locus YOR001W, strain rrp6, stronger effect = lower value",0.971
same,normalized growth,"S. cerevisiae deletion strains, locus YOR061W, strain CKA2, stronger effect = lower value",0.971
same,normalized growth,"S. cerevisiae deletion strains, locus YOR069W, strain VPS5, stronger effect = lower value",0.976
same,normalized growth,"S. cerevisiae deletion strains, locus YOR070C, strain gyp1, stronger effect = lower value",0.944
same,normalized growth,"S. cerevisiae deletion strains, locus YOR080W, strain dia2, stronger effect = lower value",0.941
same,normalized growth,"S. cerevisiae deletion strains, locus YOR083W, strain WHI5, stronger effect = lower value",0.796 (active)
same,normalized growth,"S. cerevisiae deletion strains, locus YOR106W, strain vam3, stronger effect = lower value",0.837 (active)
same,normalized growth,"S. cerevisiae deletion strains, locus YOR136W, strain idh2, stronger effect = lower value",0.965
same,normalized growth,"S. cerevisiae deletion strains, locus YOR144C, strain elg1, stronger effect = lower value",0.968
same,normalized growth,"S. cerevisiae deletion strains, locus YOR184W, strain ser1, stronger effect = lower value",0.523 (active)
same,normalized growth,"S. cerevisiae deletion strains, locus YOR231W, strain MKK1, stronger effect = lower value",0.988
same,normalized growth,"S. cerevisiae deletion strains, locus YOR265W, strain rbl2, stronger effect = lower value",0.946
same,normalized growth,"S. cerevisiae deletion strains, locus YOR270C, strain vph1, stronger effect = lower value",0.653 (active)
same,normalized growth,"S. cerevisiae deletion strains, locus YOR290C, strain snf2, stronger effect = lower value",0.892
same,normalized growth,"S. cerevisiae deletion strains, locus YOR316C, strain cot1, stronger effect = lower value",0.987
same,normalized growth,"S. cerevisiae deletion strains, locus YPL051W, strain arl3, stronger effect = lower value",0.89 (active)
same,normalized growth,"S. cerevisiae deletion strains, locus YPL055C, strain LGE1, stronger effect = lower value",0.794
same,normalized growth,"S. cerevisiae deletion strains, locus YPL078C, strain atp4, stronger effect = lower value",0.869 (active)
same,normalized growth,"S. cerevisiae deletion strains, locus YPL106C, strain sse1, stronger effect = lower value",0.906
same,normalized growth,"S. cerevisiae deletion strains, locus YPL240C, strain hsp82, stronger effect = lower value",0.978
same,normalized growth,"S. cerevisiae deletion strains, locus YPL256C, strain CLN2, stronger effect = lower value",0.982
same,normalized growth,"S. cerevisiae deletion strains, locus YPR119W, strain clb2, stronger effect = lower value",0.981
same,normalized growth,"S. cerevisiae deletion strains, locus YPR141C, strain kar3, stronger effect = lower value",0.976
same,normalized growth,"S. cerevisiae deletion strains, locus YPR163C, strain tif3, stronger effect = lower value",0.933
same,normalized growth,"S. cerevisiae deletion strains, locus YPR167C, strain met16, stronger effect = lower value",0.971
same,normalized growth,"S. cerevisiae deletion strains, strain wtn01, stronger effect = lower value",0.924
same,normalized growth,"S. cerevisiae strains, strain wild type, stronger effect = lower value",0.944
